Results filed as inconclusive are left out. Where a call stands in place of a potency, no number is given. Values without a mark were called inactive. Calls of active or inactive are those of the source. Calls follow the shape of the full dose curve; tested in HEK293 reporter line.
Assay: qHTS for Inhibitors of the Functional Ribonucleoprotein Complex (vRNP) of Lymphocytic Choriomeningitis Arenaviruses (LCMV): Viability assay - alamar blue signal for LCMV Primary Screen (AID 1347085); also: nearly all actives have a fitted effect of over 80% in size
Settings: alamar blue viability counter-screen, LCMV vRNP screen cells; series mostly up to 57.5 µM

Compound	Potency	activity change, negative = lower viability
C[C@@H]1CCCCCCCCCCC1=O	inactive	
COc1cc2c(OC(C)=O)c3c(c(-c4ccc5c(c4)OCO5)c2cc1OC)C(=O)OC3	inactive	
COC(=O)c1cc(=O)cc(C(=O)OC)o1	inactive	
O=P(O)(O)OC[C@H]1O[C@](O)(COP(=O)(O)O)[C@@H](O)[C@@H]1O	inactive	
CC(=O)OC[C@H]1O[C@@H](Oc2cc(O)cc3oc(-c4ccc(O)cc4)cc(=O)c23)[C@H](O[C@@H]2O[C@@H](C)[C@H](O)[C@@H](O)[C@H]2O)[C@@H](O)[C@@H]1O	inactive	
CC1CC2CCCC(O)=C2C(=O)O1 (stereo not given)	inactive	
C=C/C(=C/C(=O)C[C@H](C)C[C@@H](C)CC[C@H](O)[C@H](C)C(=O)C[C@@H](O)[C@H](C)[C@@H](C)OC(=O)C[C@@H](O)C1=C(C)C(=O)OC1=O)CC		-114% [at 11.5 µM]
C=C(C)c1cc2c(ccc3ccc(=O)oc32)o1	inactive	
C/C(=C\CNc1ncnc2c1ncn2[C@@H]1O[C@H](CO)[C@@H](O)[C@H]1O)CO	inactive	
NC1C(O)OC(CO)[C@@H](O)[C@@H]1O[C@H]1O[C@@H](C(=O)O)C(O)C(O)C1O (stereo not given in full)	inactive	
CCCC1CCOC(C)S1 (stereo not given)	inactive	
O=C(Nc1cc2cc[nH]c2cn1)c1ccccc1	inactive	
O=C(O)CC(=O)Nc1ccccc1C(=O)O	inactive	
CC(=O)OCC(=O)[C@@]1(O)CC[C@H]2[C@@H]3CCC4=CC(=O)CC[C@]4(C)[C@@H]3C(=O)C[C@@]21C	inactive	
O=C1O/C(=C\c2ccc(O)cc2)C(O)=C1c1ccc(O)cc1	inactive	

From PubChem BioAssay (NCATS)
